# Assay results: the supplement of paper PMC8728848
# Only a selection was taken, and the strongest signals are over-represented in it overall.
# Legend:
# Test in all cases: glycan array binding signal (z-score within array); higher = stronger binding
# Settings in all cases: glycan notation: IUPAC condensed, linker removed; mutation: R186S
# [1] = target: Neu5Ac(a2-3)Gal(b1-3)[Neu5Ac(a2-3)Gal(b1-4)]GlcNAc
# Method in brief: (§1)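 Glycan array data came from 3228 arrays in the Consortium for Functional Glycomics database, and only arrays with an available protein sequence were kept. Glycan names were put into IUPAC-condensed notation, and columns mapping to the same glycan were averaged. The binding signal is a within-array Z-score, averaged across arrays of one protein sequence run at different concentrations or buffers and across linkers. A negative Z-score can be read as non-binding.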
# [2] = target: Neu5Ac(a2-3)Gal(b1-4)[Fuc(a1-3)]GlcNAc(b1-3)GalNAc
# Method in brief: as §1
# [3] = target: Neu5Ac(a2-3)GalNAc(b1-4)GlcNAc
# Method in brief: as §1
# [4] = target: Neu5Ac(a2-6)Gal(b1-4)GlcNAc(b1-2)Man(a1-3)[Gal(b1-4)GlcNAc(b1-2)Man(a1-6)]Man(b1-4)GlcNAc(b1-4)GlcNAc
# Method in brief: as §1
# [5] = target: Neu5Ac(a2-6)Gal(b1-4)GlcNAc(b1-2)Man(a1-3)[Neu5Ac(a2-6)Gal(b1-4)GlcNAc(b1-2)Man(a1-6)]Man(b1-4)GlcNAc(b1-4)GlcNAc
# Method in brief: as §1
# [6] = target: Neu5Ac(a2-6)Gal(b1-4)GlcNAc(b1-3)Gal(b1-3)GlcNAc
# Method in brief: as §1
# [7] = target: Neu5Ac(b2-6)Gal(b1-4)GlcNAc
# Method in brief: as §1
# [8] = target: Neu5Ac(b2-6)GalNAc
# Method in brief: as §1
# [9] = target: Neu5Ac9Ac(a2-3)Gal(b1-3)GlcNAc
# Method in brief: as §1
binder,measurement,setting,value
"Gal 3 (Homo sapiens), P17931 (protein) MADNFSLHDALSGSGNPNPQGWPGAWGNQPAGAGGYPGASYPGAYPGQAPPGAYPGQAPPGAYHGAPGAYPGAPAPGVYPGPPSGPGAYPSSGQPSAPGAYPATGPYGAPAGPLIVPYNLPLPGGVVPRMLITILGTVKPNANILDFQRGNDVAFHFNPRFNENNRRVIVCNTKLDNNWGREESQSVFPFESGKPFKIQVLVEPDHFKVAVNDAHLLQYNHRVKKLNEISKLGISGDIDLTSASYTMI",glycan array binding signal (z-score),[1],-0.076
same,glycan array binding signal (z-score),[2],0.182
same,glycan array binding signal (z-score),[3],-0.062
same,glycan array binding signal (z-score),[4],0.028
same,glycan array binding signal (z-score),[5],-0.05
same,glycan array binding signal (z-score),[6],-0.061
same,glycan array binding signal (z-score),[7],-0.083
same,glycan array binding signal (z-score),[8],-0.023
same,glycan array binding signal (z-score),[9],-0.069
